Inhibition data for 62 molecules are collected here from PubChem BioAssay AID690 (Sanford-Burnham Center for Chemical Genomics, 2007).

Each structure is given as a SMILES string. In all, about 96,000 compounds went through this assay and about 80 (0.08%) were called active. A selection follows. Potency and affinity values are given separately. A number with no mark means an inactive call. No rule for the calls is given here.

The term inhibition denotes the relative decrease from the control value, in per cent.

Chain of Alkaline phosphatase, placental type (Homo sapiens) (P05187 whole entry, looked up): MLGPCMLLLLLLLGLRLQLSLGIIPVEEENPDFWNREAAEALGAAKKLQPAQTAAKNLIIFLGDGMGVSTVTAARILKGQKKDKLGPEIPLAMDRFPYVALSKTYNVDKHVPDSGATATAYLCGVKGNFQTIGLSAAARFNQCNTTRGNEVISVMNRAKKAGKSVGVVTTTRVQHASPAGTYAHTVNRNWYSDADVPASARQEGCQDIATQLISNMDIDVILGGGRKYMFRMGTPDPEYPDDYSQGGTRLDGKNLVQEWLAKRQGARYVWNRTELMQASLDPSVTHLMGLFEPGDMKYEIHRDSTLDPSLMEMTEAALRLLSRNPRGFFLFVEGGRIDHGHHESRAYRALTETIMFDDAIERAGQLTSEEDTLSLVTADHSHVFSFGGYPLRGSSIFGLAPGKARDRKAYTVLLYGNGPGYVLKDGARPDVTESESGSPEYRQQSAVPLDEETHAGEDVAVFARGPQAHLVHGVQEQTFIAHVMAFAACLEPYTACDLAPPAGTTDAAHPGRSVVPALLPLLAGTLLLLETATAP

The experiment has as its target Alkaline phosphatase, placental type (Homo sapiens) (UniProt P05187). The experiment in a line: inhibition of human placental alkaline phosphatase – biochemical, luminescence, HTS (AID 690). As to conditions: purified PLAP, luminescent substrate; at 20 µM; stronger effect = higher value.
Regarding `CCCc1nc(NCc2ccccn2)c2nnn(Cc3ccccc3F)c2n1`, the inhibition was -1.1%. Regarding `COc1ccc(NC(=O)Cc2cccs2)c(OC)c1`, the inhibition was 9.5%. In the case of `O=C(Cc1n[nH]c(=O)[nH]c1=O)N/N=C/c1ccccc1`, the inhibition is -5.4%. With `CCn1c(SCC(=O)c2ccc(O)c(O)c2)nnc1-c1ccc(C)cc1`, the inhibition is -7.9%. As to `CCn1c(SCC(=O)O)nnc1-c1ccccc1`, the inhibition was -9.1%.

Consider `Cc1ccccc1CSc1nccn1-c1ccccc1`, for which the inhibition is 19%. Turning to `COc1cccc(C2=Nn3c(nnc3-c3ccccc3O)SC2)c1`, the inhibition is -37.4%.

As to `COc1ccc(-c2nnc3n2N=C(c2cccc(Br)c2)CS3)cc1OC`, the inhibition was 7.3%. For the molecule `COc1ccc(C2=Nn3c(nnc3-c3ccco3)SC2)cc1`, the inhibition is -72.6%. `COc1ccc(C2=Nn3c(nnc3-c3ccco3)SC2)cc1OC`: the inhibition was 14.5%. As for `CCOC(=O)CC1C(=O)NCCN1C(=O)c1cccc(C(F)(F)F)c1` (configuration not stated), the inhibition is 4.8%. With `COc1ccc(S(=O)(=O)NCC(=O)N(CC(=O)NCC2CCCO2)c2cc(C)ccc2C)cc1` (configuration not stated) the figure was -64.9%. As for `Cc1ccc(Cn2nnnc2CN2CCC(c3nc4ccc(Cl)cc4[nH]3)CC2)cc1`, the inhibition is -87.9%.

As for `Cc1cc2nc(C3CCN(Cc4nnnn4Cc4ccccc4)CC3)[nH]c2cc1C`, the inhibition is -140%. With `COCCCNC(=O)CCn1c(=O)c2ccccc2n(CC(=O)Nc2cc(Cl)ccc2C)c1=O`, the inhibition is 7.1%. Take `Cc1c(O)ccc(C(=O)COc2ccccc2F)c1O`: the inhibition is 8.2%.

With `C=CCNc1ncnc2ccccc12`, the inhibition was 7.5%. In the case of `Cc1ccc(N2Cc3ccccc3OC(C)C2=O)cc1` (configuration not stated) it was -23.8%. With `Cc1cn2c(-c3cccnc3)nnc2s1` the figure was 3.7%. Regarding `CCCn1c(=O)[nH]c(=O)c2c1nc(-c1ccc(OC(F)F)cc1)n2CCN1CCOCC1`, the inhibition is 12.5%. Consider `CCCc1[nH]nc2c1C(c1cc(OC)cc(OC)c1)C(C#N)=C(N)O2` (configuration not stated), for which the inhibition was -45.4%.

Consider `CCCc1[nH]nc2c1C(c1cccc(OC)c1)C(C#N)=C(N)O2` (configuration not stated), for which the inhibition is -46.3%. In the case of `COCc1[nH]nc2c1C(c1ccc(OC)c(OC)c1)C(C#N)=C(N)O2` (configuration not stated) it was -0.8%; in that of `COCc1[nH]nc2c1C(c1ccc(OC)cc1)C(C#N)=C(N)O2` (configuration not stated), 6.1%. Take `CC(=O)N(C)c1ccc(NC(=O)/C=C/c2ccccc2Cl)cc1`: the inhibition is 0.9%. As for `CCC1=C(OC(=O)c2ccccc2)C(C)(C)C(c2ccccc2)OC1=O` (configuration not stated), the inhibition was 22.6%. As to `CC1=C(C(N)=O)C(c2ccncc2)n2nc(-c3ccccc3Cl)nc2N1` (configuration not stated), the inhibition was 8.9%. For `CCOC(=O)c1ccc(CNC(=O)Cn2nnc(-c3ccc(C)cc3)n2)o1`, the inhibition is 1.5%. With `COC(=O)c1ccc(C)c(NC(=O)Cn2cnc3ccccc3c2=O)c1` the figure was 5.9%. With `CCN=c1scc(-c2ccco2)n1/N=C/c1ccc(O)cc1` the figure was -11.5%; with `CCN=c1scc(-c2ccco2)n1/N=C/c1ccc(OC)c(O)c1`, -2.2%.

Consider `CCc1ccc(CN2CCN(S(=O)(=O)Cc3ccccc3)CC2)cc1`, for which the inhibition is 11.5%. On to `CC(=O)Nc1ccc(-c2cc3ccccc3o2)cc1`, for which the inhibition was 0.5%. For `Cc1ccccc1C(=O)c1cccn1CC(=O)NCC1CCCO1` (configuration not stated), the inhibition was -11.1%. In the case of `COc1cccc(/C=C2\N=C3CCCCCN3C2=O)c1` it was 2.1%; in that of `COc1ccc(/C=C2\N=C3CCCCCN3C2=O)cc1OC`, -6.1%. `Cc1ccc(C)c(NC(=S)NC(NC(=O)N(C)C)C(Cl)(Cl)Cl)c1` (configuration not stated): the inhibition was -58%. As to `Cc1ccc(NC(=S)NC(NC(=O)Cc2cccc3ccccc23)C(Cl)(Cl)Cl)cc1` (configuration not stated), the inhibition is 36.5%. For the molecule `Cc1nc(N2CCN(S(=O)(=O)c3ccccc3)CC2)c2c3c(sc2n1)CC(C)CC3` (configuration not stated), the inhibition was -34.1%. Consider `O=C1c2ccc3c4c(ccc(c24)C(=O)N1Cc1cccnc1)C(=O)N(Cc1cccnc1)C3=O`, for which the inhibition was 4.9%.

For the molecule `CC(O)CNc1nc2c(c(=O)n(C)c(=O)n2C)n1C/C=C/c1ccccc1` (configuration not stated), the inhibition is -20.9%. With `CCN1C(=O)/C(=C2\C=Cc3ccccc3N2CC)SC1=S` the figure was 23.5%. Consider `CCCN1/C(=C2/SC(=S)N(CC)C2=O)C=Cc2ccccc21`, for which the inhibition was 11.9%. As to `CCn1ncc(Br)c1C(=O)N(C)C12CC3CC(CC(C3)C1)C2`, the inhibition was -9.1%.

For `CN(CCNC(=O)c1cccc(N2CCCC2=O)c1)Cc1ccccc1`, the inhibition is -40.3%. `O=C1Nc2ccccc2/C1=N\N=C\C1=C(N2CCOCC2)C(=C\c2ccccc2)/CC1`: the inhibition was -12.2%. Regarding `O=P(C1=C(N2CCOCC2)/C(=C\c2ccccc2)CC1)(N1CCOCC1)N1CCOCC1`, the inhibition was -69.4%. Regarding `O=C(O)c1c(Cl)c(Cl)c(Cl)c(Cl)c1C(=O)N1CCCC1`, the inhibition was -10.8%. On to `CCOCC(O)CSCc1ccc(Cl)cc1` (configuration not stated), for which the inhibition was -5%. For the molecule `COc1ccc(CNC(=O)c2ccc(-c3ccccc3)cc2)cc1`, the inhibition was 6.9%. Turning to `Fc1cccc(Cl)c1CSc1nnnn1-c1ccc2c(c1)OCO2`, the inhibition is 22.7%.

Regarding `Fc1ccccc1CSc1nnnn1-c1ccc2c(c1)OCO2`, the inhibition was 13.8%. Turning to `CCOC(=O)CC(=O)CSc1nc2c(cc1C#N)CCC2`, the inhibition was 0%. Turning to `CC(C)NS(=O)(=O)c1ccc(OCC(=O)NCc2ccccc2)cc1`, the inhibition was -1.7%. In the case of `O=C1C2CC=CCC2C(=O)N1c1n[nH]c(Cc2ccccc2)n1` (configuration not stated), the inhibition is 62.3%.

Take `O=C1C2C3C=CC(C3)C2C(=O)N1c1cccc(N2C(=O)C3C4C=CC(C4)C3C2=O)n1` (configuration not stated): the inhibition was -1.8%.

Consider `O=C1C2C3C=CC(C3)C2C(=O)N1Cc1cccnc1` (configuration not stated), for which the inhibition was 0.6%. With `O=C1C2CC=CCC2C(=O)N1c1n[nH]c(CCc2ccccc2)n1` (configuration not stated) the figure was -20.2%; with `O=C1C2C3C=CC(C3)C2C(=O)N1c1cccnc1` (configuration not stated), 15.9%; with `O=C1C2C3C=CC(C3)C2C(=O)N1c1n[nH]c(CCc2ccccc2)n1` (configuration not stated), 30%. In the case of `Cc1ccc(SCCNC(=O)C(CO)(CO)CO)cc1`, the inhibition was 11.9%. For the molecule `COc1ccc(CN(Cc2cc3ccc(C)cc3[nH]c2=O)Cc2nnnn2C2CCCC2)cc1`, the inhibition was -54.8%.
